These results are taken from PubChem BioAssay (NCATS).

Structures are written as SMILES. Values without a mark were called inactive. Results filed as inconclusive are left out. Active and inactive are the calls of the source. Calls come from the whole dose curve; as a rule, active = well fitted curve in the direction sought with a large enough effect; inconclusive = small, poorly fitted or top-dose-only effect, or another doubt; inactive = no such curve, though single readings can be large; an effect the other way counts as inactive or inconclusive.

For assay [1], the target named is Glutathione peroxidase 1 (Homo sapiens) (UniProt P07203). The assay is described as follows: Primary qHTS Assay for Inhibitors of Recombinant Selenoprotein Glutathione Peroxidase 1 (GPX1) (AID 1845191). For activity, negative = inhibition: % is set by controls: 0 for no effect and ±100 for the full control effect. Note: nearly all actives have a fitted effect of over 65% in size. In a few lines:
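NADPH consumption tracked by fluorescence at 340/450 nm between t=0 and t=15 min, room temperature. Final mix: 10 nM GPX1, 100 nM glutathione reductase, 1 mM GSH, 0.5 mM NADPH, 0.5 mM cumene hydroperoxide, 0.01% BSA; 30 min compound–enzyme preincubation.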

Assay [2] concerns the target Metallo-beta-lactamase type 2 (Klebsiella pneumoniae) (UniProt C7C422). The assay is described as follows: qHTS to identify inhibitors of the New Delhi Metallo-beta-lactamase (NDM): assay validation screen against the NCATS LOPAC Collection (AID 1794843).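 Note: nitrocefin turnover by NDM-1 measured as 485 nm absorbance at plateau; series mostly up to about 38 µM; % is set by controls: 0 for no effect and ±100 for the full control effect.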 In a few lines:
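NDM-1 at 2 nM final in 50 mM HEPES pH 7.0 with 1 uM ZnSO4 and 0.01% Tween20 was preincubated with library compounds in DMSO. Nitrocefin (50 uM stock) was then added, and absorbance at 485 nm was read at the kinetic plateau.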
For orientation: In qHTS, concentration-response curves come from the screen itself.

The target of assay [3] is Phospholipid hydroperoxide glutathione peroxidase GPX4 (Homo sapiens) (UniProt P36969). Briefly: Primary qHTS Assay for Inhibitors of Recombinant Selenoprotein Glutathione Peroxidase 4 (GPX4) (AID 1845192). Note: nearly all actives have a fitted effect of over 65% in size. The method, boiled down: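 NADPH consumption followed by fluorescence at 340/450 nm, t=0 and after 15 min at room temperature. Reaction started with cumene hydroperoxide (0.5 mM final) after 30 min compound–GPX4 preincubation; final 200 nM GPX4, 100 nM GR, 1 mM GSH, 0.5 mM NADPH.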
Chain of Phospholipid hydroperoxide glutathione peroxidase GPX4 (Homo sapiens) (P36969 whole entry, looked up): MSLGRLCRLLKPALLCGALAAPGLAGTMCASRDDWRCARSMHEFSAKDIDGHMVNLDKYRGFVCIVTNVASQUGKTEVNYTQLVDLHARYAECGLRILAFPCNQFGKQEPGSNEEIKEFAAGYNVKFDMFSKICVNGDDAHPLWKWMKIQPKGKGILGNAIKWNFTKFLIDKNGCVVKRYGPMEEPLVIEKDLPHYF

The target in assay [4] is Luciferin 4-monooxygenase (Photinus pyralis) (UniProt P08659). Briefly: Primary firefly luciferase (FLuc) qHTS assay for identification of artifact compounds. (AID 1845220). Note: nearly all actives have a fitted effect of over 60% in size. In a few lines:
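FLuc 10 nM; luciferin 10 uM; ATP 10 uM; Tris-acetate pH 7.6, Mg-acetate 10 mM; 15 min RT preincubation; 5 min reaction; luminescence.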

Assay [5] deals with Nanoluciferase (engineered Oplophorus gracilirostris luciferase). Briefly: Primary Nanoluciferase (NLuc) qHTS assay for identification of artifact compounds. (AID 1845222).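 Note: NLuc secreted into diluted conditioned medium of S16 cells; series mostly up to about 54 µM; 0% = DMSO and -100% = no enzyme.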 The method, boiled down: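 NLuc from S16 cell medium (1:55) plus test compounds, 15 min, room temperature. Luminescence after Nano-Glo (1:100) addition, 5 min.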
Assay [6] in a line: Primary redox qHTS assay for identification of artifact compounds. (AID 1845223).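 Note: 0% = DMSO and 100% = reference compound.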 The method, boiled down:
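Redox-cycling detection via DTT (250 uM final) oxidation coupled to Amplex Red (25 uM)/HRP (250 mU/mL) in HBSS. 15 min preincubation plus 30 min after DTT, room temperature. Ex/Em 525/598 nm; 4-parameter Hill fit against DMSO and 10 uM DA3003.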

Assay [7] is described as follows: Viability counterscreen for antagonist of constitutive androstane receptor (CAR) against the NCATS DSHEA and TCM libraries (AID 1794837).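 Note: compound exposure lasted 24 h before viability reading; 0% is about no effect.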 In a few lines:
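Counterscreen performed in a 1536-well qHTS format using HepG2-CYP2B6-hCAR cells; samples titrated in the presence of 48 uM CITCO, with viability measured fluorometrically (405/540 nm) after 24 h.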
(Counterscreens check selectivity or assay interference.)

The nature of assay [8]: Viability counterscreen for agonist of constitutive androstane receptor (CAR) against the NCATS DSHEA and TCM libraries (AID 1794838).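 Note: cells exposed to compound for 24 h; 0% is about no effect.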 The method, boiled down:
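Multiplexed counterscreen: after 24 h compound exposure with 0.75 uM PK11195, HepG2-CYP2B6-hCAR viability was quantified fluorimetrically (CellTiter-Fluor, 405/540 nm) prior to the ONE-Glo luciferase read.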

Assay [9] addresses Nuclear receptor subfamily 1 group I member 3 (Homo sapiens) (UniProt Q14994). The assay is described as follows: Primary qHTS for agonist of constitutive androstane receptor (CAR) against the NCATS DSHEA and TCM libraries (AID 1794839).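 Note: HepG2 cells expressing human CAR with a CYP2B6 reporter plus PK11195 antagonist; luciferase reporter luminescence read with ONE-Glo; 0% is about no effect.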 In a few lines:
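Concentration–response screen in HepG2-CYP2B6-hCAR cells under 0.75 µM PK11195; 24 h exposure; luminescent reporter signal with multiplexed fluorescent viability.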

Assay [10] in a line: HepG2 viability counterscreen (readout 2: ATP content) against the NCATS DSHEA and TCM libraries (AID 1794840).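 Note: HepG2 cells exposed to substances for about 24 h; 0% is about no effect.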 The method, boiled down: (§1)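 After HepG2 cells attach for ~4 h, substances are added and incubated ~24 h at 37C, 5% CO2. GF-AFC fluorescence then CellTiter-Glo luminescence give protease and ATP readouts.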
The nature of assay [11]: HepG2 viability counterscreen (readout 1: protease activity) against the NCATS DSHEA and TCM libraries (AID 1794841).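 Note: cells exposed to compounds for about 24 h before the protease read; 0% is about no effect.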 The method, boiled down: as §1
Assay [12] concerns the target Cytochrome P450 3A4 (Homo sapiens) (UniProt P08684). Briefly: qHTS for inhibitors of CYP3A4 against the NCATS DSHEA and TCM libraries (AID 1919971).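 Note: % is set by controls: 0 for no effect and ±100 for the full control effect; inhibition lowers luminescence from luciferin made by CYP3A4.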 In a few lines: (§2)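 Substances were tested against enzyme with a pro-luciferin substrate; minus-enzyme wells served as background. After NADPH-initiated oxidation (30-45 min, RT), light was generated with P450-Glo reagent.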

The target in assay [13] is Cytochrome P450 2D6 (Homo sapiens) (UniProt P10635). The assay is described as follows: qHTS for inhibitors of CYP2D6 against the NCATS DSHEA and TCM libraries (AID 1919972). Note: % is set by controls: 0 for no effect and ±100 for the full control effect. The method, boiled down:
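qHTS, concentration–response format with most substances from 19.5 nM. CYP2D6 + pro-luciferin substrate, 15 min with compound, then 1x NADPH regen, 30–45 min RT dark. Glo detection 30 min, luminescence. Quinidine control.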

The target of assay [14] is Cytochrome P450 2C9 (Homo sapiens) (UniProt P11712). The assay is described as follows: qHTS for inhibitors of CYP2C9 against the NCATS DSHEA and TCM libraries (AID 1919973).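 Note: luminogenic pro-luciferin CYP2C9 substrate turned into luciferin with NADPH regeneration; series mostly up to about 34 µM; % is set by controls: 0 for no effect and ±100 for the full control effect.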 The method, boiled down: as §2
Chain of Cytochrome P450 2C9 (Homo sapiens) (P11712 whole entry, looked up): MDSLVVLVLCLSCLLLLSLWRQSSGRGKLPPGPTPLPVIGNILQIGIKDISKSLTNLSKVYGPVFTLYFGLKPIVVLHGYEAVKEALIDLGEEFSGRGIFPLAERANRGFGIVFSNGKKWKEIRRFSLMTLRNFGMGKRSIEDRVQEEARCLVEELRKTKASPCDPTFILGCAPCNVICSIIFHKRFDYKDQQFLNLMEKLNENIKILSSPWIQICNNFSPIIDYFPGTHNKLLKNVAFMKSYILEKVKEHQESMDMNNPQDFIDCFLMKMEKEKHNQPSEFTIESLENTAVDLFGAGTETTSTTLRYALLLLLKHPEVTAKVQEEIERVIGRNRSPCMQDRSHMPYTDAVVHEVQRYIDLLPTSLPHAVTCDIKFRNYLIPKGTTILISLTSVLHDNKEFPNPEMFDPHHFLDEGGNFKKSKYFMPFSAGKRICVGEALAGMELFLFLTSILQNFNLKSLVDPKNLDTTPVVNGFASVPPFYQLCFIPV
Assay [15] addresses Cytochrome P450 2C19 (Homo sapiens) (UniProt P33261). Briefly: qHTS for inhibitors of CYP2C19 against the NCATS DSHEA and TCM libraries (AID 1919974).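 Note: luminescence from luciferin released by CYP2C19 oxidation of a pro-luciferin substrate; potency is the fitted concentration of half-maximal effect.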 In a few lines:
as §2

A short description of assay [16]: KB-3-1 P-gp reporter qHTS against the NCATS DSHEA and TCM libraries (AID 1919975). Note: 0% is about no effect. In a few lines:
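Cell viability qHTS: 500 KB-3-1 cells/well, substances in titration, ~72 h, 37C; luminescent CellTiter-Glo read.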

For assay [17], the target named is Cytochrome P450 1A2 (Homo sapiens) (UniProt P05177). Briefly: qHTS for inhibitors of CYPIA2 against the NCATS DSHEA and TCM libraries (AID 1919976). Note: potency is the fitted concentration of half-maximal effect. The method, boiled down: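 Luminescence read-out: pro-luciferin converted to D-luciferin by CYP1A2, detected with P450-Glo reagent after 30 min RT. Enzyme plus substrate got compounds for 15 min RT; NADPH regeneration solution (final 1x) started a 30-45 min reaction, light-protected.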
Chain of Cytochrome P450 1A2 (Homo sapiens) (P05177 whole entry, looked up): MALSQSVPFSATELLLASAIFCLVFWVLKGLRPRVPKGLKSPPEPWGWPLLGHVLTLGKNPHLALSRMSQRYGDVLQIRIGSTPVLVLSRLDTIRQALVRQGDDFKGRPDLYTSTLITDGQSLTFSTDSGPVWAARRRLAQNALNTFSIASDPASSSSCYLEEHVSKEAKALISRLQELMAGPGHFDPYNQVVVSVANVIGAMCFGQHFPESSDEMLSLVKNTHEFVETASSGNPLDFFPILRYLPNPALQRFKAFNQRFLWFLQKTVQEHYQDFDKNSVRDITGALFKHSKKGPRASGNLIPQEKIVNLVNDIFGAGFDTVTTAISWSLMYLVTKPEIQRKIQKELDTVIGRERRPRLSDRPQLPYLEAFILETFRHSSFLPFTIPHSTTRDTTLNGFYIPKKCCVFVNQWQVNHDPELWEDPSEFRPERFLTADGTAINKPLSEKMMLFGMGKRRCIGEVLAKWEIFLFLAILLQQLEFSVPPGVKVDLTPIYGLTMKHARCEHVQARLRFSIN

Assay [18] in a line: qHTS Counterscreen for compound interference against the NCATS DSHEA and TCM libraries (AID 1919978).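 Note: compounds preincubated with 1 µM D-luciferin or buffer before detection reagent; % of control where 0% means no effect.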 The note with it: firefly luciferase detection reagent interference, luminescence. The method, boiled down: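 Interference check: test samples were incubated with D-luciferin (final 1 uM) or buffer only for 15 min, room temperature, in a qHTS titration up to 39.8 uM, then developed with detection reagent and read by luminescence.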

Chain of Glutathione peroxidase 1 (Homo sapiens) (P07203 whole entry, looked up): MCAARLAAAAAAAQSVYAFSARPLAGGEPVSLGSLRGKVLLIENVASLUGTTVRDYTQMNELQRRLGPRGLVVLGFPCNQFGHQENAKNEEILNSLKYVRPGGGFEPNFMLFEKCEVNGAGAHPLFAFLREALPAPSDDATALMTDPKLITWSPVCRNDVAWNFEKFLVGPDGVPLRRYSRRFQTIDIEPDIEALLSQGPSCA
Chain of Cytochrome P450 3A4 (Homo sapiens) (P08684 whole entry, looked up): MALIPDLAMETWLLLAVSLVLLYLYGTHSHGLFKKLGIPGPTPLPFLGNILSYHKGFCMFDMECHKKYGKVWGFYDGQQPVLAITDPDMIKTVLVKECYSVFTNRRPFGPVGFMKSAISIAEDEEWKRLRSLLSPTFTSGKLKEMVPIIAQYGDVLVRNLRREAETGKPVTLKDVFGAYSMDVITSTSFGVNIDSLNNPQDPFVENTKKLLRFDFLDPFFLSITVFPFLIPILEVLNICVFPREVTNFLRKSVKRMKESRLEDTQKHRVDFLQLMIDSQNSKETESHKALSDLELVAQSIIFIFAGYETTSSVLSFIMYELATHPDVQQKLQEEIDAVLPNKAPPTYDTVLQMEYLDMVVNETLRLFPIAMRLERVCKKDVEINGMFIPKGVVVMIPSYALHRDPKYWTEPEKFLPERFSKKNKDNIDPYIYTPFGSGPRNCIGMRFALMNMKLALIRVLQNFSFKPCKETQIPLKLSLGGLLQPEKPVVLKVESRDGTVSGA
Chain of Metallo-beta-lactamase type 2 (Klebsiella pneumoniae) (C7C422 whole entry, looked up): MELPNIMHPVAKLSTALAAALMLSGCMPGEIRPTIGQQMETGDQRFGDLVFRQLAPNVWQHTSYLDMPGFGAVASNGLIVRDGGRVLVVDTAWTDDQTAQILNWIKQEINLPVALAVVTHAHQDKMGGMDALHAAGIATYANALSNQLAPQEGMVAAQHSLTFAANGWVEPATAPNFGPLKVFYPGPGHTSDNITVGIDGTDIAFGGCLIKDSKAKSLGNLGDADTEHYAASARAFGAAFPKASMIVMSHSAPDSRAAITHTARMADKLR
Chain of Cytochrome P450 2C19 (Homo sapiens) (P33261 whole entry, looked up): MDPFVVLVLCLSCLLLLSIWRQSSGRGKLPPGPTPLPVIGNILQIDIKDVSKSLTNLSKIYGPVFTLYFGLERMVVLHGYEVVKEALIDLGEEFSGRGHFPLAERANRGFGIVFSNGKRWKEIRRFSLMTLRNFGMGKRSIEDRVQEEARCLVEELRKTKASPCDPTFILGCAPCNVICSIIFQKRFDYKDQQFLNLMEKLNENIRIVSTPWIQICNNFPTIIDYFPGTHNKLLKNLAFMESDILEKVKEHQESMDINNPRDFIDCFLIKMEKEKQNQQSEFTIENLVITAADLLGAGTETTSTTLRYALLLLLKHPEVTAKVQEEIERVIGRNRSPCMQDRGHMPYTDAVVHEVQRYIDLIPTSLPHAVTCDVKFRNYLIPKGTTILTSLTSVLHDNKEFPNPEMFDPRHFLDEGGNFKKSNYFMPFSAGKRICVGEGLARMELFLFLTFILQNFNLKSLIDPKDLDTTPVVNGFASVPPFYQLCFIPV
Chain of Nuclear receptor subfamily 1 group I member 3 (Homo sapiens) (Q14994 whole entry, looked up): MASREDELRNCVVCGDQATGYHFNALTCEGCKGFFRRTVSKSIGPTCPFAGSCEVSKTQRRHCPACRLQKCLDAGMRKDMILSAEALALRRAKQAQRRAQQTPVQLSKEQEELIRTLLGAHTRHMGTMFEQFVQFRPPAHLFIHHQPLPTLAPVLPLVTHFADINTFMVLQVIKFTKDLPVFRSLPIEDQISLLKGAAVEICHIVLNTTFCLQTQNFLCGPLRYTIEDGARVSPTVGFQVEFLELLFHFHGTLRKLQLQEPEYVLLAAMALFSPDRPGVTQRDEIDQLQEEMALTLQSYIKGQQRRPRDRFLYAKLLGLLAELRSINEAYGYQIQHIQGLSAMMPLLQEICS
Chain of Cytochrome P450 2D6 (Homo sapiens) (P10635 whole entry, looked up): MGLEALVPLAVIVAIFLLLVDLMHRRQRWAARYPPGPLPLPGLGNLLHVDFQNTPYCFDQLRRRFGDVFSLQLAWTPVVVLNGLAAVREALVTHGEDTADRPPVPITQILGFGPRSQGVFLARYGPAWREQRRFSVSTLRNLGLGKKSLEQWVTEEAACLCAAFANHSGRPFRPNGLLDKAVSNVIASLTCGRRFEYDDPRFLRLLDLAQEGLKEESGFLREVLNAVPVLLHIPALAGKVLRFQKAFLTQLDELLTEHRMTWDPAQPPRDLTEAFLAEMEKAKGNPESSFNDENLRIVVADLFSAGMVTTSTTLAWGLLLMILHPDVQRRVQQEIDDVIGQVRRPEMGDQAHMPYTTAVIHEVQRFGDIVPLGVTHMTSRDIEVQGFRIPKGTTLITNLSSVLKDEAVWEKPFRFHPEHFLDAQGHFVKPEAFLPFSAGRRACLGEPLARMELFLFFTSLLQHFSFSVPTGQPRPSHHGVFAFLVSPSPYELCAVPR

With `Cc1ccc(C(C)OC(=O)C2(C)CCC(C(=O)O)C2(C)C)cc1` (stereo not given), the Potency result in assay [1] is “inactive”.
As to `O=C(COCCOCCOCC(=O)Nc1c(I)cc(I)c(C(=O)O)c1I)Nc1c(I)cc(I)c(C(=O)O)c1I`, the Potency result in [1] is “inactive”.
In the case of `O=[N+]([O-])c1ccc(-c2nc(-c3ccc(F)cc3)c(-c3ccncc3)[nH]2)cc1`, the compound was called inactive in assay [2] and in assay [6]. The Potency result in assay [1], in [3], in [4] and in assay [5] was “inactive” throughout.
Take `CN1CCC(Nc2ncc3ncnc(Nc4ccc(F)c(Cl)c4)c3n2)CC1`: the Potency entry in [1] is “inactive”.
Take `O=C(O)c1ccccc1Nc1cc(Cl)ccc1C(=O)O`: the Potency entry in [1] is “inactive”.
Turning to `O=C(O)CCCC[C@@H]1SC[C@@H]2NC(=O)N[C@@H]21`, the compound was called inactive in [7], in [8], in assay [9], in [10], in assay [11] and in assay [12]. The outcome in assay [13], in assay [14] and in assay [16] was inactive. Besides, the Potency entry in assay [1] and in assay [3] was “inactive” in each case. In addition, the Potency in assay [15] was 3.55 µM (active); in assay [17] it was 3.98 µM (active). For the same compound, the max response in [18] is 3.76%.
As to `Cc1ccc(C(=O)C(=O)O)cc1C`, the Potency result in assay [1] is “inactive”.
For the compound `NCC[C@H](O)C(=O)N[C@@H]1C[C@H](N)[C@@H](O[C@H]2O[C@H](CN)[C@@H](O)[C@H](O)[C@@H]2O)[C@H](O)[C@@H]1O[C@H]1O[C@H](CO)[C@@H](O)[C@H](N)[C@@H]1O`, the activity, negative = inhibition in assay [1] was -13.8% [at 0.4 µM].
Take `CCOC(=O)Oc1ccc(CCNC(=O)[C@H](CCSC)NC(C)=O)cc1OC(=O)OCC`: the Potency result in assay [1] and in assay [3] was “inactive” each time.
As for `CN(C(=O)C(Cl)Cl)c1ccc(OC(=O)c2ccco2)cc1`, the Potency result in [1] and in assay [3] was “inactive” throughout.
For the compound `COc1ccc2c(c1)c(CC(=O)OC/C=C(\C)CC/C=C(\C)CCC=C(C)C)c(C)n2C(=O)c1ccc(Cl)cc1`, the Potency result in [1] and in assay [3] was “inactive” each time.
`CC1(C)O[C@@H]2C[C@H]3[C@@H]4C[C@H](F)C5=CC(=O)C=C[C@]5(C)[C@@]4(F)[C@@H](O)C[C@]3(C)[C@]2(C(=O)CO)O1`: the Potency entry in assay [1] and in assay [3] was “inactive” in each case.
Consider `CNC(=O)c1cnn(-c2nc(N)c3ncn([C@@H]4O[C@H](CO)[C@@H](O)[C@H]4O)c3n2)c1`, for which the Potency entry in assay [1] and in [3] was “inactive” in each case.
In the case of `CCOC(=O)C1=C(C)NC(C)=C(C(=O)OCC)C1c1ccccc1/C=C/C(=O)OC(C)(C)C`, the Potency result in assay [1] and in [3] was “inactive” throughout.
For the compound `C/C(=N/NC(=O)c1ccncc1)C(=O)O`, the Potency result in [1] and in assay [3] was “inactive” each time.
As for `CC[C@@H]([C@H](C)O)n1ncn(-c2ccc(N3CCN(c4ccc(OC[C@@H]5CO[C@@](Cn6cncn6)(c6ccc(F)cc6F)C5)cc4)CC3)cc2)c1=O`, the Potency result in [1] and in assay [3] was “inactive” in each case.
For `Cc1oc(=O)oc1COC(=O)[C@@H]1N2C(=O)[C@@H](NC(=O)[C@H](N)c3ccccc3)[C@H]2SC1(C)C`, the Potency result in assay [1] and in [3] was “inactive” each time.
In the case of `Cc1ccc(/C=N/n2c(-c3ccccc3)csc2=S)cc1`, the Potency result in assay [1] and in assay [3] was “inactive” each time.
As to `CCCCCC(=O)O[C@]1(C(C)=O)CC[C@H]2[C@@H]3CCC4=CC(=O)CC[C@]4(C)[C@H]3CC[C@@]21C`, the Potency entry in assay [1] and in [3] was “inactive” each time.
Take `CC(=O)OCC[N+](C)(C)C`: the Potency result in [1] and in assay [3] was “inactive” in each case.
